Conditions in all cases: concentration: 10 µM; 24 h
Assay [1] relates to HCC1569. Kind of assay: cell number relative to DMSO (% of DMSO); higher = more cells (less growth inhibition / toxicity). Put shortly: (§1)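 Compounds were applied at 10 µM for 24 h at 37 °C, in triplicate, to HCC1569 and TDF cells. The cells were then fixed and stained for H1.0, and nuclei were counterstained with DAPI. Nuclear H1.0 intensity or cell number is reported relative to the plate control as a percent, taking the median of replicates. Smoothing for positional effects was applied to HCC1569 values only.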

The subject of assay [2] is TDF. Described as above. In a few lines: as §1
Assay [3] concerns TDF. Nature of the assay: H1.0 immunofluorescence intensity relative to DMSO (% of DMSO); higher = stronger H1.0 induction, active = 120 or more. Put shortly: as §1
Assay [4] deals with HCC1569. Kind of assay: H1.0 immunofluorescence intensity relative to DMSO (% of DMSO); higher = stronger H1.0 induction, active = 140 or more. Put shortly: as §1

Several values for one entry are separate records, joined by “and”; a condition that tells them apart may be missing. Identical values can stand only once.

Cell number and H1.0 immunofluorescence intensity data for 23 molecules are collected here from the supplement of paper PMC7156485.
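Throughout, for H1.0 immunofluorescence intensity relative to DMSO: TDF is a line of transformed human dermal fibroblasts of mesenchymal origin.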
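Throughout, for cell number relative to DMSO: TDF denotes transformed human dermal fibroblasts of mesenchymal origin.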

As to `Cl.Fc1cccc(CN(C2=NCCN2)c2c(Cl)cccc2Cl)c1` [IMID-4F hydrochloride], the values for the cell number in the assay on HCC1569 [1] and in the assay with TDF [2] were 99.4 and 99.7, respectively. Also, the values for the H1.0 immunofluorescence intensity in the assay with TDF [3] and in the assay with HCC1569 [4] were 102 (inactive) and 134 (inactive), respectively.

Consider `Cc1cccc(-c2nn(C(=S)Nc3ccccc3)cc2-c2ccnc3ccccc23)n1`, for which the results for the cell number in the assay on HCC1569 [1] and in the assay on TDF [2] were 98.7 and 97.7, respectively. Also, the figures for the H1.0 immunofluorescence intensity with TDF [3] and in the assay on HCC1569 [4] were 82.2 (inactive) and 134 (inactive), respectively.

As to `Cn1c(=O)c2[nH]c(C3CCCC3)nc2n(C)c1=O` [8-Cyclopentyl-1,3-dimethylxanthine], the cell number was 97.7 in the assay on HCC1569 [1] and 99.4 with TDF [2]. Besides, the H1.0 immunofluorescence intensity with TDF [3] was 98.6 (inactive); in the assay on HCC1569 [4], 102 (inactive).

Take `CNC(=O)C1OC(n2cnc3c(N)ncnc32)C(O)C1O` (configuration not stated) [5'-N-Methyl carboxamidoadenosine]: the cell number in the assay on HCC1569 [1] and in the assay with TDF [2] was 110 in each case. In addition, the H1.0 immunofluorescence intensity in the assay on TDF [3] was 104 (inactive); with HCC1569 [4] it was 98.9 (inactive).

In the case of `Cn1c(=O)c2c(ncn2Cc2ccc(C(C)(C)C)cc2)n(C)c1=O`, the figures for the cell number in the assay on HCC1569 [1] and in the assay on TDF [2] were 81.6 and 71.4, respectively. In addition, the H1.0 immunofluorescence intensity is 106 (inactive) in the assay on TDF [3] and 154 (active) in the assay with HCC1569 [4].

For the molecule `O=C1NC(=O)c2c1c1c3ccccc3[nH]c1c1[nH]c3cc(Br)ccc3c21` [Cdk4 Inhibitor], the cell number in the assay with HCC1569 [1] came out at 74.2; in the assay on TDF [2], 63.5. The H1.0 immunofluorescence intensity was 91.2 (inactive) in the assay with TDF [3] and 208 (active) with HCC1569 [4].

Consider `Cc1nc(C)c(C)nc1C` [Tetramethylpyrazine], for which the results for the cell number in the assay with HCC1569 [1] and in the assay on TDF [2] were 106 and 108, respectively. For the same molecule, the H1.0 immunofluorescence intensity in the assay on TDF [3] is 92.9 (inactive); in the assay with HCC1569 [4], 94.2 (inactive).

As to `CC(C)CN(C)c1nc(N)c(C(=O)N=C(N)N)nc1Cl` [5-(N-Methyl-N-isobutyl)amiloride], the cell number in the assay with HCC1569 [1] came out at 100; in the assay with TDF [2] it was 92.3. Further, the figures for the H1.0 immunofluorescence intensity with TDF [3] and in the assay on HCC1569 [4] were 106 (inactive) and 101 (inactive), respectively.

Consider `COc1ccc(C=Cc2cc(O)cc(OC3OC(CO)C(O)C(O)C3O)c2)cc1O` (configuration not stated) [Rhapontin], for which the results for the cell number in the assay with HCC1569 [1] and in the assay with TDF [2] were 99.2 and 104, respectively. For the same molecule, the H1.0 immunofluorescence intensity with TDF [3] is 96 (inactive); in the assay on HCC1569 [4], 83.7 (inactive).

On to `COc1cc2c(cc1OC)CC(=O)N(CCCN(C)C[C@H]1Cc3cc(OC)c(OC)cc31)CC2.Cl`, for which the figures for the cell number in the assay with HCC1569 [1] and in the assay with TDF [2] were 100 and 102, respectively. The H1.0 immunofluorescence intensity in the assay with TDF [3] was 92.6 (inactive); with HCC1569 [4], 97.3 (inactive).

Consider `O=C(O)CCCC=CCC1C(O)CC(O)C1C=CC(O)COc1cccc(C(F)(F)F)c1` (configuration not stated) [Fluprostenol], for which the cell number in the assay on HCC1569 [1] amounted to 100; with TDF [2] it was 96. For the same molecule, the H1.0 immunofluorescence intensity is 92.2 (inactive) in the assay on TDF [3] and 97.4 (inactive) with HCC1569 [4].

With `Cc1ccc(-c2cc(C(F)(F)F)nn2-c2ccc(S(N)(=O)=O)cc2)cc1` [Celecoxib], the figures for the cell number in the assay on HCC1569 [1] and in the assay on TDF [2] were 97.7 and 103, respectively. The H1.0 immunofluorescence intensity in the assay with TDF [3] is 99.1 (inactive); in the assay on HCC1569 [4], 106 (inactive).

As to `c1cc(-c2sc(-c3ccncc3)c(-c3ccncc3)c2-c2ccncc2)ccn1` [4-[3,4,5-tri(4-pyridinyl)-2-thienyl]pyridine], the cell number in the assay with HCC1569 [1] came out at 98.5; in the assay on TDF [2], 95.1. The H1.0 immunofluorescence intensity was 98 (inactive) in the assay with TDF [3] and 98.9 (inactive) in the assay on HCC1569 [4].

For `COc1cc(C(C)=O)cc(-c2cc(C(C)=O)cc(OC)c2O)c1O`, the cell number with HCC1569 [1] was 100; in the assay on TDF [2], 110. The H1.0 immunofluorescence intensity in the assay on TDF [3] was 93.8 (inactive); in the assay on HCC1569 [4], 100 (inactive).

With `O=C1Nc2ccc(I)cc2C1=Cc1cc(Br)c(O)c(Br)c1`, the cell number in the assay on HCC1569 [1] is 98.5 and 105; in the assay on TDF [2], 103. Besides, the H1.0 immunofluorescence intensity with TDF [3] is 93.5 (inactive) and 85.7 (inactive); in the assay with HCC1569 [4] it was 110 (inactive) and 83.8 (inactive).

Regarding `CC(=O)NC(C(=O)O)C(C)(C)SN=O` (configuration not stated) [S-Nitroso-N-acetylpenicillamine], the cell number came to 105 in the assay with HCC1569 [1] and 109 in the assay with TDF [2]. Moreover, the H1.0 immunofluorescence intensity in the assay on TDF [3] is 90.5 (inactive); in the assay with HCC1569 [4], 96.7 (inactive).

For `CCCCCOc1ccccc1C(O)CC#CCCCC(=O)OC` (configuration not stated), the figures for the cell number in the assay with HCC1569 [1] and with TDF [2] were 103 and 106, respectively. The results for the H1.0 immunofluorescence intensity in the assay on TDF [3] and in the assay with HCC1569 [4] were 93 (inactive) and 89.2 (inactive), respectively.

For `O=C1NC(=O)C(=Cc2ccc(-c3ccc(F)cc3O)o2)S1`, the results for the cell number in the assay with HCC1569 [1] and in the assay with TDF [2] were 97.3 and 104, respectively. The H1.0 immunofluorescence intensity in the assay with TDF [3] was 95.1 (inactive); with HCC1569 [4], 97.7 (inactive).

As to `Nc1nc(SCc2ccc([N+](=O)[O-])cc2)c2ncn(C3OC(CO)C(O)C3O)c2n1` (stereo not drawn) [S-(4-Nitrobenzyl)-6-thioguanosine], the cell number is 101 in the assay on HCC1569 [1] and 98.2 with TDF [2]. In addition, the H1.0 immunofluorescence intensity in the assay with TDF [3] was 94.5 (inactive); with HCC1569 [4] it was 93.2 (inactive).

Regarding `CCCSc1ccc2nc(NC(=O)OC)[nH]c2c1` [Albendazole], the cell number is 61.4 in the assay on HCC1569 [1] and 9.62 in the assay on TDF [2]. The values for the H1.0 immunofluorescence intensity in the assay on TDF [3] and with HCC1569 [4] were 149 (active) and 176 (active), respectively.

For `Cc1ccccc1N1C(=O)c2cc(S(N)(=O)=O)c(Cl)cc2NC1C` (configuration not stated) [Metolazone], the cell number with HCC1569 [1] stood at 104; with TDF [2], 110. Moreover, the H1.0 immunofluorescence intensity in the assay on TDF [3] is 89.8 (inactive); in the assay on HCC1569 [4], 91.1 (inactive).

As for `CC(=O)N1CCN(C(=O)/C=C/c2ccc(Sc3ccccc3C(C)C)c([N+](=O)[O-])c2)CC1`, the cell number worked out at 82.5 in the assay with HCC1569 [1] and 86.4 in the assay with TDF [2]. For the same molecule, the values for the H1.0 immunofluorescence intensity in the assay with TDF [3] and with HCC1569 [4] were 103 (inactive) and 123 (inactive), respectively.

Turning to `O=C(CCc1ccc(O)cc1)c1c(O)cc(O)cc1OC1OC(CO)C(O)C(O)C1O` (configuration not stated) [Phlorizine], the cell number with HCC1569 [1] turned out to be 101; in the assay on TDF [2], 99.3. Further, the figures for the H1.0 immunofluorescence intensity in the assay with TDF [3] and with HCC1569 [4] were 102 (inactive) and 97.1 (inactive), respectively.
